# According to PubChem BioAssay (NCI):
# About 83,000 compounds went through this panel and 20% of them were active in at least one assay; those are over-represented in the sample as a whole.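 Method: cells in 96-well plates; compound added at one concentration; 48 h incubation; percent growth measured; values under 10 scored active.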 Active and inactive are the calls of the source.
# Tested on: U251 CNS
# Test: NCI-60 one-dose screen, 48 h (100 = growth as untreated, 0 = no growth, -100 = all killed)
# Settings: 10 µM unless noted
row,Structure (SMILES),growth
1,CCOC(=O)c1sc2ccc(NCc3nc[nH]c3C)cc2c1NC(=O)c1cc(OC)c(OC)c(OC)c1,92.3% (inactive)
2,O=C(NCc1cccnc1)c1cc(-c2csc3c(=O)cc(N4CCOCC4)oc23)cc2c1OCCO2,51.8% (inactive)
3,COc1ccc(/C=C(\C#N)n2nnc3ccccc32)cc1,17.6% (inactive)
4,COc1ccc(C(=O)/C=C/C23c4ccccc4C(c4ccccc42)C2C(=O)NC(=O)C23)cc1 (centres undefined),93.7% (inactive)
5,O=C1CSC(c2ccccc2O)N1c1nnc(Cn2cnnc2)o1 (centres undefined),79.7% (inactive)
6,O=C1CSC(c2ccc(O)cc2)N1c1nnc(Cn2cnnc2)o1 (centres undefined),110% (inactive)
7,O=C(NCOC(O)C(Cl)(Cl)Cl)NCOC(O)C(Cl)(Cl)Cl (centres undefined),102% (inactive)
8,CCOC(=O)c1c(C)[nH]c(C(=O)CCC(=O)OC)c1C,99.9% (inactive)
9,O=C1CC(c2ccc3c(c2)OCO3)Nc2cc3c(cc21)OCO3 (centres undefined),7.39% (active)
10,O=C1/C(=C/c2ccccc2[N+](=O)[O-])COc2ccc(O)c(O)c21,2.61% (active)
11,Cc1nc(-c2ccccc2)cc2c(O)c(C(=O)N/N=C/c3ccc(N(C)C)cc3)[nH]c(=O)c12,41.8% (inactive)
12,N#Cc1c(N)n2c(nc1=Nc1ccc(Cl)cc1)sc1cc(Cl)ccc12,71% (inactive)
13,COc1cc(NC(=O)c2cccc(-c3cc(=O)c4c(O)c(OC)c(OC)cc4o3)c2)cc(OC)c1OC,44.8% (inactive)
14,C=C1c2c(C)nn(-c3ccc(N)cc3)c2N(C)C23CC1C1(C)c4c(C)nn(-c5ccc(N)cc5)c4N(C)C(C)(CC12)C3 (centres undefined),79.1% (inactive)
15,C=CCOc1cccc(/C=C2\SC(=Nc3ccc(O)cc3)NC2=O)c1,13.1% (inactive)
16,COc1cc(C2CC(=O)Nc3n[nH]c(-c4ccccc4)c32)cc(OC)c1OC (centres undefined),62.9% (inactive)
17,CN1CCN(C(=O)[C@@]2(C)CC[C@]3(C)CC[C@]4(C)C(=CC[C@@H]5[C@@]6(C)C/C(=C/c7ccncc7)C(=O)C(C)(C)[C@@H]6CC[C@]54C)[C@@H]3C2)CC1,32.6% (inactive)
18,CCOc1cc(C2C(Cl)C(=O)N2n2cnnc2)ccc1O (centres undefined),98.5% (inactive)
19,Nc1c(C(=O)Nc2ccccc2)sc2nc3c(cc12)CCCCCC3,9.62% (active)

row,Structure (SMILES),growth
1,Cn1c(NCCc2ccc(O)c(O)c2)nc2c1c(=O)n(Cc1ccc(Cl)cc1)c(=O)n2C,104% (inactive)
2,CCCCNCC(=O)Nc1ccc(C(=O)OCC)cc1,101% (inactive)
3,CCCCCCN(CCCCCC)CC(O)c1cccc2ccc(Cl)cc12 (centres undefined),55.2% (inactive)
4,O=C(c1ccccc1)c1ccc(Cl)c([N+](=O)[O-])c1,97.1% (inactive)
5,C[C@@H]1CC[C@@H]2[C@@H]1[C@H](OC(=O)/C=C/c1ccccc1)[C@]1(C3CCCCC3)C[C@@H](NC(=O)CO)[C@@]2(C)O1,111% (inactive)
6,N[C@@H]1CCC[C@H]1NCCCCN1C(=O)c2cccc3cccc(c23)C1=O,59% (inactive)
7,NC(N)=N/N=C(/c1ccccc1)c1ccc(N)cc1,97.5% (inactive)
8,O=C1N/C(=N/O)S/C1=C/c1cn(-c2ccccc2)nc1-c1ccccc1,97% (inactive)
9,COC1=CC(c2ccc[nH]2)=N/C1=C\c1[nH]c(C)c(C(=O)OCCn2cc(CCC[C@@H]3Cc4cc(O)ccc4C4CC[C@]5(C)[C@@H](O)CC[C@H]5C43)nn2)c1C (some centres undefined),47.1% (inactive)
10,N#Cc1c(Oc2ccc([N+](=O)[O-])cc2)nc2sc3cc(Cl)ccc3n2c1=N,75.9% (inactive)
11,COc1cc2c(=O)n(CCCn3ccnc3)c3c4cc5c(cc4ccc3c2cc1OC)OCO5,-2.14% (active)
12,CN(C)S(=O)(=O)n1cnc([C@@H]2[C@@H]3C(=O)OC[C@@H]3C[C@]23N=CN(Cc2ccccc2)C3=O)c1,107% (inactive)
13,CCCCS(=O)(=O)Oc1ccc(-c2nc(C)c(C(=O)OCC)s2)cc1C=O,49.6% (inactive)
14,COc1ccc(Oc2nc(Nc3ccc(N4CCCCC4)nc3)ncc2NC(=O)c2cc(OC)cc(OC)c2)cc1,35.1% (inactive)
15,COc1cc(/C=C/c2nc(Nc3ccc(S(=O)(=O)Nc4cc(C)on4)cc3)c3ccccc3n2)ccc1O,61.4% (inactive)
16,COc1ccc(OC)c(C(=O)Nc2cccc(-c3cc(=O)c4ccccc4o3)c2)c1,93.8% (inactive)
17,CN1CCN(C2=C(Cl)C(=O)c3ccccc3C2=O)CC1,87% (inactive)
18,CS(=O)(=O)c1ccc(-c2[nH]c3ccc(F)cc3c2/C=N/NC(N)=S)cc1,15.5% (inactive)

# Tested on: PC-3 prostate
# Test: as above
# Settings: 10 µM unless noted
row,Structure (SMILES),growth
1,CCN(CC)CCNc1ccc(C)c2sc3cc(C)ccc3c(=O)c12,41% (inactive)
2,CCOC(=O)c1sc2ccc(NCc3nc[nH]c3C)cc2c1NC(=O)c1cc(OC)c(OC)c(OC)c1,85% (inactive)
3,O=C(NCc1cccnc1)c1cc(-c2csc3c(=O)cc(N4CCOCC4)oc23)cc2c1OCCO2,38.6% (inactive)
4,COc1ccc(/C=C(\C#N)n2nnc3ccccc32)cc1,15.8% (inactive)
5,COc1ccc(C(=O)/C=C/C23c4ccccc4C(c4ccccc42)C2C(=O)NC(=O)C23)cc1 (centres undefined),102% (inactive)
6,CCN(CC)CCOc1ccc(/C(=C(\C)c2ccc(OC)c(F)c2)c2ccc(Cl)cc2)cc1,64.8% (inactive)
7,O=C1CSC(c2ccccc2O)N1c1nnc(Cn2cnnc2)o1 (centres undefined),79.4% (inactive)
8,O=C1CSC(c2ccc(O)cc2)N1c1nnc(Cn2cnnc2)o1 (centres undefined),88.7% (inactive)
9,O=C(NCOC(O)C(Cl)(Cl)Cl)NCOC(O)C(Cl)(Cl)Cl (centres undefined),95.6% (inactive)
10,CCOC(=O)c1c(C)[nH]c(C(=O)CCC(=O)OC)c1C,81.2% (inactive)
11,O=C1CC(c2ccc3c(c2)OCO3)Nc2cc3c(cc21)OCO3 (centres undefined),17.7% (inactive)
12,O=C1/C(=C/c2ccccc2[N+](=O)[O-])COc2ccc(O)c(O)c21,-0.516% (active)
13,N#Cc1c(N)n2c(nc1=Nc1ccc(Cl)cc1)sc1cc(Cl)ccc12,62.5% (inactive)
14,COc1cc(NC(=O)c2cccc(-c3cc(=O)c4c(O)c(OC)c(OC)cc4o3)c2)cc(OC)c1OC,49.8% (inactive)
15,C=C1c2c(C)nn(-c3ccc(N)cc3)c2N(C)C23CC1C1(C)c4c(C)nn(-c5ccc(N)cc5)c4N(C)C(C)(CC12)C3 (centres undefined),53.1% (inactive)
16,C=CCOc1cccc(/C=C2\SC(=Nc3ccc(O)cc3)NC2=O)c1,13.9% (inactive)
17,COc1cc(C2CC(=O)Nc3n[nH]c(-c4ccccc4)c32)cc(OC)c1OC (centres undefined),59.3% (inactive)
18,CN1CCN(C(=O)[C@@]2(C)CC[C@]3(C)CC[C@]4(C)C(=CC[C@@H]5[C@@]6(C)C/C(=C/c7ccncc7)C(=O)C(C)(C)[C@@H]6CC[C@]54C)[C@@H]3C2)CC1,23.8% (inactive)
19,CCOc1cc(C2C(Cl)C(=O)N2n2cnnc2)ccc1O (centres undefined),91.1% (inactive)

row,Structure (SMILES),growth
1,Nc1c(C(=O)Nc2ccccc2)sc2nc3c(cc12)CCCCCC3,31.8% (inactive)
2,Cn1c(NCCc2ccc(O)c(O)c2)nc2c1c(=O)n(Cc1ccc(Cl)cc1)c(=O)n2C,60% (inactive)
3,CCCCNCC(=O)Nc1ccc(C(=O)OCC)cc1,71.8% (inactive)
4,CCCCCCN(CCCCCC)CC(O)c1cccc2ccc(Cl)cc12 (centres undefined),37.1% (inactive)
5,O=C(c1ccccc1)c1ccc(Cl)c([N+](=O)[O-])c1,90.2% (inactive)
6,C[C@@H]1CC[C@@H]2[C@@H]1[C@H](OC(=O)/C=C/c1ccccc1)[C@]1(C3CCCCC3)C[C@@H](NC(=O)CO)[C@@]2(C)O1,94% (inactive)
7,N[C@@H]1CCC[C@H]1NCCCCN1C(=O)c2cccc3cccc(c23)C1=O,61.6% (inactive)
8,NC(N)=N/N=C(/c1ccccc1)c1ccc(N)cc1,127% (inactive)
9,O=C1N/C(=N/O)S/C1=C/c1cn(-c2ccccc2)nc1-c1ccccc1,89.3% (inactive)
10,COC1=CC(c2ccc[nH]2)=N/C1=C\c1[nH]c(C)c(C(=O)OCCn2cc(CCC[C@@H]3Cc4cc(O)ccc4C4CC[C@]5(C)[C@@H](O)CC[C@H]5C43)nn2)c1C (some centres undefined),50.4% (inactive)
11,N#Cc1c(Oc2ccc([N+](=O)[O-])cc2)nc2sc3cc(Cl)ccc3n2c1=N,76.7% (inactive)
12,COc1cc2c(=O)n(CCCn3ccnc3)c3c4cc5c(cc4ccc3c2cc1OC)OCO5,11.6% (inactive)
13,CCCCS(=O)(=O)Oc1ccc(-c2nc(C)c(C(=O)OCC)s2)cc1C=O,53.9% (inactive)
14,COc1ccc(Oc2nc(Nc3ccc(N4CCCCC4)nc3)ncc2NC(=O)c2cc(OC)cc(OC)c2)cc1,35.6% (inactive)
15,COc1cc(/C=C/c2nc(Nc3ccc(S(=O)(=O)Nc4cc(C)on4)cc3)c3ccccc3n2)ccc1O,80.4% (inactive)
16,COc1ccc(OC)c(C(=O)Nc2cccc(-c3cc(=O)c4ccccc4o3)c2)c1,92.8% (inactive)
17,CN1CCN(C2=C(Cl)C(=O)c3ccccc3C2=O)CC1,60.5% (inactive)
18,CS(=O)(=O)c1ccc(-c2[nH]c3ccc(F)cc3c2/C=N/NC(N)=S)cc1,19.1% (inactive)
